Data reported in PubChem BioAssay (NCI).
Compounds without any hit were thinned out: in the full panel of roughly 83,000, 20% have a hit.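 Cell lines were cultured in 96-well plates, exposed to a single compound concentration, and assessed for percent growth 48 hours later.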 The source made the active and inactive calls.

What follows are compounds tested on NCI-H226 lung (assay: NCI-60 one-dose screen, 48 h (100 = growth as untreated, 0 = no growth, -100 = all killed)). Details: 10 µM unless noted.
Procedure: Growth inhibition of the NCI-H226 human Non-Small Cell Lung tumor cell line is measured as a screen for anti-cancer activity. Cells are grown in 96 well plates and exposed to the test compound for 48 hours. Compounds are tested at a single concentration, which is 10^-5 M for most compounds. The reported endpoint is percent growth (GI% or GIPRCNT), where numbers from 0 - 100% represent growth inhibition, and numbers from -100% - 0 represent cell death. For example, a value of 40 represents 60% growth inhibition. A value of 0 means no net growth occurred over the course of the experiment. A value of -40 indicates 40% of cells at the beginning of the experiment died by the end of the experiment. A value of -100 means all cells are dead at the end of the experiment.
NCI-60 Human Tumor Cell Lines Screen was performed using the standard one-dose NCI protocol, which is described in more detail at https://dtp.cancer.gov/discovery_development/nci-60/default.htm.
Compounds with GIPRCNT values below 10 were considered active. Activity score was based on GIPRCNT using the following formula: […]
Score is 0 for GIPRCNT values of 100 or above, 50 for GIPRCNT values of 0, and 100 for GIPRCNT values of -100.
In the case of `COc1cc(/C=C/c2cc(/C=C/c3ccc(O)c(OC)c3)n(-c3c(Cl)cccc3Cl)c(=O)n2)ccc1O`, the growth is reported as 48.8% (inactive).
With `COc1cc(/C=C/c2cc(O)c3cc(C(C)=O)c(=O)oc3c2)cc2c1O[C@]1(C)CC[C@@H](O)C(C)(C)[C@H]1C2` the growth was 76.4% (inactive).
In the case of `O=Nc1c(O)c(Cl)cc2ccccc12`, the growth is reported as 78.9% (inactive).
In the case of `COc1ccc(NC(=O)c2ccc(/C=C/C(=O)c3ncc[nH]3)cc2)cc1`, the growth is reported as 96.5% (inactive).
In the case of `CC1(C)CC[C@]2(C(=O)Nc3ccccn3)CC[C@]3(C)C(=CC[C@@H]4[C@@]5(C)C/C(=C/c6cccnc6)C(=O)C(C)(C)[C@@H]5CC[C@]43C)[C@H]2C1`, the growth is reported as 47.8% (inactive).
In the case of `C=C1c2nc3ccccc3n2C=C(c2cccc(Cl)c2)N1Cc1ccc(OC)cc1`, the growth is reported as 94.1% (inactive).
`O=C1NC(=Nc2ccc(O)cc2)S/C1=C\c1cccc(Cl)c1` was tested, and the growth was 102% (inactive).
For `COc1ccc(Nc2nc(SC)nc(-c3cccc([N+](=O)[O-])c3)c2C#N)cc1`, the growth was 18.3% (inactive).
With `O=C1CC[C@H](c2ccc(O)c3c2C(=O)[C@@H]2O[C@@H]2C3=O)c2cccc(O)c21` the growth was -14.6% (active).
In the case of `COc1cccc(-c2nc3sccn3c2-c2ccnc(NCCCNS(=O)(=O)c3cccc(Cl)c3)c2)c1`, the growth is reported as 33.8% (inactive).
With `CCC([N+](=O)[O-])S(=O)(=O)c1ccc(C)cc1` (stereo not given) the growth was 102% (inactive).
`CC(=O)c1cc2c(N)c(C(=O)Nc3cccc4ccccc34)sc2nc1C` was tested, and the growth was 81.3% (inactive).
`CCNC(=O)Oc1ccc(/C(=C(\C)c2ccc(Cl)cc2)c2ccc(OCCN(CC)CC)cc2)cc1` was tested, and the growth was 76.7% (inactive).
`CC(=O)c1cc2c(N)c(C(=O)Nc3cccc(F)c3C)sc2nc1C` was tested, and the growth was 88% (inactive).
With `CCOC(=O)c1cc(C(=O)c2ccc(O)c(O)c2)n2ccc(-c3ccn4c(C(=O)c5ccc(O)c(O)c5)cc(C(=O)OCC)c4c3)cc12` the growth was 107% (inactive).
In the case of `CC(=O)c1nc2ccccc2n1CC(=O)c1cccc(Cl)c1`, the growth is reported as 105% (inactive).
`C=CC(=O)Nc1cccc(-c2nc(SC)nc(NCc3ccccc3)c2C#N)c1` was tested, and the growth was 46.8% (inactive).
In the case of `CC(=O)OCCC/C(=C/c1cc2ccccc2c2ccccc12)[N+](=O)[O-]`, the growth is reported as -51.6% (active).
In the case of `O=C1C=CC(=O)N1c1ccc2c(c1)Cc1cc(F)ccc1-2`, the growth is reported as 99.3% (inactive).
In the case of `Nc1n[nH]c2cc(F)c([C@@H]3Nc4ccc5[nH]ncc5c4[C@H]4C5CCC(C5)[C@@H]34)cc12` (stereo not given in full), the growth is reported as 15% (inactive).
For `COC(=O)c1ccc(Cn2cnc3c(N)ncnc32)cc1`, the growth was 106% (inactive).
For `C#CCOc1ccc2ncnc(NCc3cccc(NC(=O)CCl)c3)c2c1`, the growth was 25.3% [8.25 µM] (inactive).
In the case of `COC[C@H](C)n1c(C2CCOCC2)nc2cnc3cc(-c4c(C)noc4C)c(OC)cc3c21`, the growth is reported as 67% (inactive).
With `COc1cc(-c2nc3ccccc3[nH]2)ccc1OCC(=O)N=Nc1c(O)[nH]c2ccc(Cl)cc12` the growth was 103% (inactive).
`Cc1ccc(NS(=O)(=O)c2ccc(-c3cnc(C4CC4)o3)cc2)cc1C` was tested, and the growth was 47.6% (inactive).
For `C#Cc1cccc(NC(=O)c2ccccc2NC(=O)CCl)c1`, the growth was 50.1% [8.25 µM] (inactive).
In the case of `O=C(Cc1ccc(/C=C/C(=O)c2ncc[nH]2)cc1)Nc1ccc(F)cc1`, the growth is reported as 61.3% (inactive).
`COc1ccc(/C=C/c2nc(-c3n[nH]c(=O)n3-c3ccccc3)c3ccccc3n2)cc1` was tested, and the growth was 93.5% (inactive).
With `COc1ccc(-c2cc(-c3ccc(Nc4ccnc5cc(Cl)ccc45)cc3)nc(N3CCOCC3)n2)cc1` the growth was 69.4% (inactive).
For `O=C1/C(=C/c2ccc(Cl)cc2)SC(=S)N1CCc1ccc(O)cc1`, the growth was 96.1% (inactive).
`COc1ccc2c(c1)O/C(=C\c1cccc(OCC(=O)Nc3nc4c(s3)CCCC4)c1)C2=O` was tested, and the growth was 86.9% (inactive).
In the case of `N#Cc1cnn(-c2nc3c(Cl)cccc3s2)c1N`, the growth is reported as 76.2% (inactive).
In the case of `CN(C)c1ccc(N=Nc2ccccn2)c(O)c1`, the growth is reported as 14.4% (inactive).
For `CC(=O)O[C@H]1[C@@H]2OC(=O)C(CSc3ccccc3)[C@@H]2C[C@H]2O[C@]2(C)CC/C=C(\C)CCC[C@@H]1C` (stereo not given in full), the growth was 47.9% (inactive).
In the case of `O=C1C=C(O)C(=O)C(CC2=C(O)C(=O)C=C(O)C2=O)=C1O`, the growth is reported as 102% (inactive).
With `CCCCN1CCCn2c1nc1c2c(=O)n(CCC)c(=O)n1CCC` the growth was 113% (inactive).
In the case of `CCCc1cc(=O)n2c(C(=O)Nc3ccc(F)cc3)c(C(=O)Nc3ccc(F)cc3)sc2n1`, the growth is reported as 69.5% [30 µM] (inactive).
For `C=CC(=O)Nc1cccc(-c2nc(SC)nc(NCCc3ccc(OC)c(OC)c3)c2C#N)c1`, the growth was 40.8% (inactive).
In the case of `CN(CCCCCl)P(=O)(OCc1ccc([N+](=O)[O-])o1)C(F)(F)c1ccc(CC(=O)NC[C@@H](O)/C=C\[C@@H](O)[C@H](CO)Cc2ccccc2)cc1` (stereo not given in full), the growth is reported as 95.6% (inactive).
`N=C(N)c1ccc(-c2ccc(-c3ccc4ccccc4c3)s2)s1` was tested, and the growth was 92.8% (inactive).
